Results filed as inconclusive are left out. Calls of active or inactive are those of the source.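 How the source made its calls, unless noted: active means aptamer binding inhibition above 30%, about 3 SD of noise from non-fluorescent compounds; inactive means inhibition at or below 30%.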
How the values were obtained:
[1] = rapamycin-like changes in RPL19A-GFP expression – cell-based, S. cerevisiae, multiplex flow cytometry, primary screen (AID 1862; in the data active means percent of DMSO control GFP below about 86%;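 further: lower values mimic rapamycin by blocking the RPL19A rise seen in DMSO cells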); details: S. cerevisiae RPL19A-GFP strain, flow cytometry fluorescence, 3 h; at 10 µM; stronger effect = lower value
[2] = TOR pathway GLN3 branch reporter MEP2-GFP changes – S. cerevisiae, multiplex flow cytometry, primary screen (AID 1867;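 active means GFP response, as percent of the DMSO control, above the screen-wide mean plus 3 SD, about 139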;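 further: median GFP channel fluorescence of barcode-gated MEP2-GFP cells measured by flow cytometry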); details: S. cerevisiae MEP2-GFP strain, 3 h, at 10 µM, stronger effect = higher value, 100% means same as DMSO wells
[3] = TOR pathway RTG branch CIT2 reporter changes – S. cerevisiae, GFP fusion, multiplex flow cytometry, primary screen (AID 1870;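 active means percent response above a set limit, the screen-wide mean plus 3 SD, cut at about 130% in these data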;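 further: barcoded CIT2-GFP strain pooled with four other GFP strains with rapamycin as positive control; median GFP fluorescence per well over plate mean of DMSO wells so 100% = DMSO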); details: S. cerevisiae CIT2-GFP expression, 3 h, at 10 µM, stronger effect = higher value
[4] = TOR pathway LAP4-GFP level changes – S. cerevisiae, multiplex flow cytometry, primary screen (AID 1873;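 active means GFP signal, as percent of the solvent control, above the screen mean plus 3 SD, about 149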); details: S. cerevisiae LAP4-GFP expression, 3 h, at 10 µM, stronger effect = higher value
[5] = yeast AGP1-GFP level changes, GLN3 branch – cell-based, multiplex flow cytometry, S. cerevisiae, primary screen (AID 1887;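 active means GFP signal above the screen-wide mean plus 3 SD, that is over about 124.5% of the solvent control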;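 further: AGP1-GFP fusion strain of S. cerevisiae within a five-strain barcoded multiplex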); details: 3 h, at 10 µM, stronger effect = higher value
[6] = reduced mouse 2C T cell binding to pMHC/ICAM-1 vesicles – MLPCN validation set, flow cytometry, LFA-1/ICAM-1 modulator project, pilot screen (AID 2523;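 active means response below a set limit, under 55% cells CD8-positive and vesicle-bound, and CD8 cells' 90th-percentile brightness under 279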;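 on vesicle binding response: mean PE anti-B7-1 fluorescence of CD8+ cells relative to row control; 100% = QL9-loaded vesicles with DMSO vehicle in the same plate row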); details: 2C mouse CD8+ T cells, at 7 µM, stronger effect = lower value; double positive events: measured here: CD8+/vesicle+ event percentage
[7] = molecular target: Integrin beta-1 (Homo sapiens) + Integrin alpha-4 (Homo sapiens) (UniProt P13612+P05556); assay: alpha4beta1 integrin LIBS antibody binding reduction – U937 cells, HUTS-21 mAb, flow cytometry, validation set, VLA-4 allosteric modulator project, pilot screen (AID 2674;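 active means inhibition above 50%, about 3 SD of the validation set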;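 further: antibody binding induced by the VLA-4 ligand LDV present at three times its Kd; 0% = LDV ligand with antibody and no compound and 100% = antibody without LDV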); details: HUTS-21 LIBS mAb binding, at 6.7 µM, stronger effect = higher value, binding induced by LDV ligand
Integrin beta-1 (Homo sapiens) + Integrin alpha-4 (Homo sapiens), sequence (P05556 whole entry, looked up): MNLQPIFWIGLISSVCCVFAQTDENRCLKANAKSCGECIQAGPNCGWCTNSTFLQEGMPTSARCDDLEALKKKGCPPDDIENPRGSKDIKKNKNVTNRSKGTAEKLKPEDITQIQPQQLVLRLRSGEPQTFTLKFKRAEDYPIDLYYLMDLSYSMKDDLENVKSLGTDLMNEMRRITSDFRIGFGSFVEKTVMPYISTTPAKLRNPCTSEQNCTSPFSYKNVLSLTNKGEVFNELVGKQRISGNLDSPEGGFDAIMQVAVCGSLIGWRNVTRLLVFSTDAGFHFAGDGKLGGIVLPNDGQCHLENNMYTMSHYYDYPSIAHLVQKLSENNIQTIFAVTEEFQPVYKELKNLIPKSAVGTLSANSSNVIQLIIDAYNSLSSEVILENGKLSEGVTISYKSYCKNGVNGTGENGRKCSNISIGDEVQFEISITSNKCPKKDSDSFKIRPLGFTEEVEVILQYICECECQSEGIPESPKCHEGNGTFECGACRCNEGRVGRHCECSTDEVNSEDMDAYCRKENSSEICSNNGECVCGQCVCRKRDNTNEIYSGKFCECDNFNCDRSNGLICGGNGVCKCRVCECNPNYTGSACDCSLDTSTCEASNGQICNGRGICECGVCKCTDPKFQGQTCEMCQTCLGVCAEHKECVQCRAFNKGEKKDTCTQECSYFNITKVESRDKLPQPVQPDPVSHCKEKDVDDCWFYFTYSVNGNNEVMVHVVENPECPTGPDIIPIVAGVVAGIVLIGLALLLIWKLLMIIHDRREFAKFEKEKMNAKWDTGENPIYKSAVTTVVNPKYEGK
Integrin beta-1 (Homo sapiens) + Integrin alpha-4 (Homo sapiens), sequence (P13612 whole entry, looked up): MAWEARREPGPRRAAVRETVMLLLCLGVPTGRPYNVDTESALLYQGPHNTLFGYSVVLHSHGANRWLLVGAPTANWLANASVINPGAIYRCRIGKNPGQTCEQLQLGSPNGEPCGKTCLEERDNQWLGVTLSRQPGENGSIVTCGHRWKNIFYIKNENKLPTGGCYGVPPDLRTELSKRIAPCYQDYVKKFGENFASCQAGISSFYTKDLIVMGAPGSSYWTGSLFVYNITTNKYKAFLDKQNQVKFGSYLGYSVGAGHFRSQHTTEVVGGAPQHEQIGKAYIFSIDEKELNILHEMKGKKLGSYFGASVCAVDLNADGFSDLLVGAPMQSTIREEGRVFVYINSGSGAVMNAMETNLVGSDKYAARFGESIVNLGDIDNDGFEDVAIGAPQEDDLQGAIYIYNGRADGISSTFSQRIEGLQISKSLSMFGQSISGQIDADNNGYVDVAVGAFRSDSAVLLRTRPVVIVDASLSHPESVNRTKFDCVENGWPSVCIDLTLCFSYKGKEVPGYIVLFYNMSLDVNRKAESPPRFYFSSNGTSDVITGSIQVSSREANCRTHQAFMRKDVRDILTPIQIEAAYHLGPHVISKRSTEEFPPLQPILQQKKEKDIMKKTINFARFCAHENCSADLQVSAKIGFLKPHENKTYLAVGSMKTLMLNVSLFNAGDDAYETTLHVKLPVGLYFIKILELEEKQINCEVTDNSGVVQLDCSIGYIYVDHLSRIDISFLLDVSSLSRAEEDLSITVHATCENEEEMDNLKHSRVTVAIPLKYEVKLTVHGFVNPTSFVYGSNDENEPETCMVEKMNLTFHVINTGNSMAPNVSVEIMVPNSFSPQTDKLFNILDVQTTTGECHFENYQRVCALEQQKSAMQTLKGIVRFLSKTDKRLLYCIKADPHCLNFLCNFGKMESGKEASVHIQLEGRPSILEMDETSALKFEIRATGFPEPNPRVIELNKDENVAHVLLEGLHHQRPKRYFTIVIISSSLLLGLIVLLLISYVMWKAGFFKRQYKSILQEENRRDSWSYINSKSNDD

[8] = calorie-restriction mimetic ROS inhibitors, yeast – validation compound set, pilot screen (AID 2706;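 active means superoxide response below 65% of plate, a cut near 3 SD across the whole screen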;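 further: yeast exposed to compound for one week at 30 degrees C before staining; 100% = mean of all compound wells on the same plate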); details: S. cerevisiae aging, superoxide DHE fluorescence; at 10 µM; stronger effect = lower value
[9] = molecular target: Beta-adrenergic receptor kinase 1 (Homo sapiens) (UniProt P25098); assay: GRK2 binders displacing RNA aptamer, biochemical, validation, human GRK2, bead flow cytometry (AID 488806); details: bead-bound GRK2, FAM-aptamer displacement, at 10 µM, stronger effect = higher value
Beta-adrenergic receptor kinase 1 (Homo sapiens), sequence (P25098 whole entry, looked up): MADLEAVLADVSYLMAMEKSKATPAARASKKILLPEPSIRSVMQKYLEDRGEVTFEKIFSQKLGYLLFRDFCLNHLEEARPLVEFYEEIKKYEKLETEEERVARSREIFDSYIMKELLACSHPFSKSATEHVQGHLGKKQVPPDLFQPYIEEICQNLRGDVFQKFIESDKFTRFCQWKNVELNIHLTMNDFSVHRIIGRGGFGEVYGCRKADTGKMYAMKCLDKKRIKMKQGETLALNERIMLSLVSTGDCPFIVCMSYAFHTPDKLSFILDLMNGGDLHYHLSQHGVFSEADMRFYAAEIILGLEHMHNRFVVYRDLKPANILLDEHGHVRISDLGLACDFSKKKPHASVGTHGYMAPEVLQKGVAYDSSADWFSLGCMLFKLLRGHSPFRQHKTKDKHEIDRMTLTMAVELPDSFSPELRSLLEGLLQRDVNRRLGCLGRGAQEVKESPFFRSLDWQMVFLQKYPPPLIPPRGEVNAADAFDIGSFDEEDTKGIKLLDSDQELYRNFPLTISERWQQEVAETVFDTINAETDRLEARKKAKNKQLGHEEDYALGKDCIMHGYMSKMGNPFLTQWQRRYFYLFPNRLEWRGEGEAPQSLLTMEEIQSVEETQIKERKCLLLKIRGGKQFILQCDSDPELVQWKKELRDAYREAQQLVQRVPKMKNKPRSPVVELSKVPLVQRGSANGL

[10] = molecular target: Beta-2 adrenergic receptor (Homo sapiens) (UniProt P07550); assay: agonist-induced loss of surface beta2AR – cell-based, FAP fluorogen, flow cytometry, validation set, pilot screen (AID 504459;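 active means percent response above 42, roughly 3 SD of non-fluorescent test compounds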;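 further: agonist-driven loss of surface beta2AR via internalization measured by FAP dye flow cytometry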); details: Am2.2-beta2AR cells, at 10 µM, stronger effect = higher value
Beta-2 adrenergic receptor (Homo sapiens), sequence (P07550 whole entry, looked up): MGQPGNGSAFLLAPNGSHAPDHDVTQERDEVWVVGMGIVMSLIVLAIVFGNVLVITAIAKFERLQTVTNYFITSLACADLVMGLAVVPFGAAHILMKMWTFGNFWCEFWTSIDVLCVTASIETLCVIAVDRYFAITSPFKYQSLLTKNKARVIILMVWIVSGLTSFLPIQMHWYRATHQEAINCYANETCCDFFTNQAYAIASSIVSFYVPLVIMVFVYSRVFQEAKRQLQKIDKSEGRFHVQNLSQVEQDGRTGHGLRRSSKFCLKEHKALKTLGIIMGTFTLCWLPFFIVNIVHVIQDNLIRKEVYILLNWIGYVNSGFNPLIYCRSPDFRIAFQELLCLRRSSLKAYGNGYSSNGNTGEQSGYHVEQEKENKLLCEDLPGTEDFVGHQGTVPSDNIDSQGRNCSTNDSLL

[11] = molecular target: AP-2 complex subunit beta (Homo sapiens) (UniProt P63010); assay: beta-arrestin/AP2 interaction blockers – biochemical, validation set, GST-AP2 beads, flow cytometry, pilot screen (AID 504541;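 active means inhibition above 54%, about 3 SD of non-fluorescent compounds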;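 further: AP2 carries R879A mutation and is captured from E. coli lysate; bead-bound FITC arrestin peptide fluorescence measuring arrestin peptide binding to AP2; 0% = DMSO wells and 100% = excess unlabeled arrestin peptide control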); details: FITC arrestin peptide, at 10 µM, stronger effect = higher value, AP2 beta2 appendage fragment, R879A mutant
AP-2 complex subunit beta (Homo sapiens), sequence (P63010 whole entry, looked up, the tested form may be a part, one chain of several): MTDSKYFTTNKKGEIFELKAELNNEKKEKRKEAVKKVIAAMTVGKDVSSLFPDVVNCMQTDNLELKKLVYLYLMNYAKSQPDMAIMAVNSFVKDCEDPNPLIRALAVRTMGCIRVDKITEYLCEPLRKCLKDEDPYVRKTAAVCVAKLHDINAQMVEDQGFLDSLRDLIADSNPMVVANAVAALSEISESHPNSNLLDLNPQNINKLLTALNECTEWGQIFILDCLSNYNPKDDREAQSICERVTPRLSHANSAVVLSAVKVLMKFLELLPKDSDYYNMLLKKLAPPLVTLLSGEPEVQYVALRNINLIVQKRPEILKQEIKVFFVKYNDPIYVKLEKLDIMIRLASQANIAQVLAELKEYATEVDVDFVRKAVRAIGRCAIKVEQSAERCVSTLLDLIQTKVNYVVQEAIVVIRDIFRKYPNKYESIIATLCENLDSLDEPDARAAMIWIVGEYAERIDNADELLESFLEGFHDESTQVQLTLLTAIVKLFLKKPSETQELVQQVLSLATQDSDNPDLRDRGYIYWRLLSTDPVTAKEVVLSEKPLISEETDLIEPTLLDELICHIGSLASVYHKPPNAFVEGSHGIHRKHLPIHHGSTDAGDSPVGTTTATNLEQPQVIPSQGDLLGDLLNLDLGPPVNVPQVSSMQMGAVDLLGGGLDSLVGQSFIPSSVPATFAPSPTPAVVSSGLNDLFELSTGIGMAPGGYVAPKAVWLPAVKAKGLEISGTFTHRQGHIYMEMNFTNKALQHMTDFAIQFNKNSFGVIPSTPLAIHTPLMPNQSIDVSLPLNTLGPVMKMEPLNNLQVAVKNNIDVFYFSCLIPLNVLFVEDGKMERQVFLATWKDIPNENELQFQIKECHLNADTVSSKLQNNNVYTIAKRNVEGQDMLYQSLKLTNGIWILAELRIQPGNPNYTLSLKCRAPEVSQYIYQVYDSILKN

[12] = cytosolic pH regulators acting via V-ATPase – S. cerevisiae, pHLuorin, HTS validation (AID 504600; in the data active means response above about 15%;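 further: plate controls were DMSO for no effect and reference compound for full effect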); details: V-ATPase proton transport, at 10 µM, stronger effect = higher value
[13] = system: anti-desmoglein-3 scFv antibody binding to human DSG3; assay: blockers of pathogenic pemphigus antibody–desmoglein-3 binding – biochemical, validation compound set, bead-based, flow cytometry, pilot screen (AID 588368;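 active means binding below the plate cutoff, the plate median minus 3 SD, with a reading above zero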;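 further: signal is the median channel fluorescence of bead-bound GFP antibody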); details: Protein G beads, DSG3-Fc, scFv-GFP binding, at 10 µM, stronger effect = lower value
[14] = Nile Red efflux blockade in pump-expressing yeast – validation compound set, multiplex, phenotypic, pilot screen (AID 588506;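 active means efflux inhibition above 0.42, the validation set average plus 4 SD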;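 further: Nile Red retained in cells so higher fluorescence means more efflux inhibition; 0 = negative control wells and 1 = enniatin B 25 µM full block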); details: S. cerevisiae pump-expressing triplex, Nile Red efflux flow cytometry; at 10 µM; stronger effect = higher value; the pumps come from Candida albicans
[15] = molecular target: ATP-binding cassette sub-family B member 6 (Homo sapiens) (UniProt Q9NP58); assay: blockers of ABCB6-driven porphyrin uptake – K562-ABCB6 cells, flow cytometry, validation set, pilot screen (AID 588550;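 active means inhibition above the screen-wide mean plus 3 SD, about 51%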;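 further: 0% = DMSO wells and 100% = benzethonium chloride 70 µM positive control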); details: K562-ABCB6 porphyrin accumulation, 1 h, at 10 µM, stronger effect = higher value
ATP-binding cassette sub-family B member 6 (Homo sapiens), sequence (Q9NP58 whole entry, looked up): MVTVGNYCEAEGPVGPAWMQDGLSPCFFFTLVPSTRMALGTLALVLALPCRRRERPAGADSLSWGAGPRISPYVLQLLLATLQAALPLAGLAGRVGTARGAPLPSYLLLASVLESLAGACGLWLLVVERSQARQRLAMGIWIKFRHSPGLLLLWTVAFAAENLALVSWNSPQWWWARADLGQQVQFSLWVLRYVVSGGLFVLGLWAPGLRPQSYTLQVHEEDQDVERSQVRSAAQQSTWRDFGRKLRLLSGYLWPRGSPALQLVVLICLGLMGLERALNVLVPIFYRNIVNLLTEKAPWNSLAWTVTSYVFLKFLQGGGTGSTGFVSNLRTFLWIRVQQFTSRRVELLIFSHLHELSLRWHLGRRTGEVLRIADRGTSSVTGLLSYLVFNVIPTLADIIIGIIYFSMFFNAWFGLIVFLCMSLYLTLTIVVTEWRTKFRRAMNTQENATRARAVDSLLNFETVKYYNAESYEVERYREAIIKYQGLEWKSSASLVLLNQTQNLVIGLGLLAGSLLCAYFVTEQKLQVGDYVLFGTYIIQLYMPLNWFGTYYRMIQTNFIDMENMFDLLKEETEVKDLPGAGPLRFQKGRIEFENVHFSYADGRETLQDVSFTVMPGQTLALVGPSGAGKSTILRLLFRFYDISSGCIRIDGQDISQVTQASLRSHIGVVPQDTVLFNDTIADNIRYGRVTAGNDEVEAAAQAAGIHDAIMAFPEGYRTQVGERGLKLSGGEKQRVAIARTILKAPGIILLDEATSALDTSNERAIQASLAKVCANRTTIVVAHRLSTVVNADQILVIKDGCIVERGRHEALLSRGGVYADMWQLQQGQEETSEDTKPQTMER

[16] = AML differentiation inducers, ER-HoxA9 marrow cells – cell-based, GFP/MAC1 double positive, flow cytometry, validation set, primary screen (AID 588685;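 active means differentiation response of at least 50%, scaled between solvent and reference control, from cells with both markers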;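 further: compound exposure lasts four days before antibody staining and flow analysis; 0% = DMSO wells and 100% = 5 µM fulvestrant positive control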); details: stronger effect = higher value, normalized: vehicle 0, fulvestrant 100

Cc1cc(O)c(C(C)C)cc1C1(c2cc(C(C)C)c(O)cc2C)OC(=O)c2ccccc21
active: inhibition [11] 62.6%
inactive: percent of DMSO control GFP [1] 104% | GFP response vs DMSO [2] 107% | percent response of DMSO control [3] 104% | GFP response vs DMSO [4] 120% | GFP response, % of DMSO [5] 108% | vesicle binding response [6] 219% | inhibition [7] 43.2% | superoxide response (% of plate) [8] 88.7% | aptamer binding inhibition [9] -2% | response [10] 3.1% | response [12] -4.85% | binding (% of control) [13] 101% | efflux inhibition (fraction of control) [14] -0.09 | inhibition [15] 5% | differentiation response [16] 15.7%
61.7%: double positive events [6]

CCSC(=O)CCCCCCCCCCCO
59.6%: double positive events [6]
inactive: percent of DMSO control GFP [1] 101% | GFP response vs DMSO [2] 103% | percent response of DMSO control [3] 96.4% | GFP response vs DMSO [4] 127% | GFP response, % of DMSO [5] 106% | vesicle binding response [6] 348% | inhibition [7] 20.2% | superoxide response (% of plate) [8] 78.1% | aptamer binding inhibition [9] 0% | response [10] -27.7% | inhibition [11] 41.3% | response [12] 2.69% | binding (% of control) [13] 103% | efflux inhibition (fraction of control) [14] 0.17 | inhibition [15] -2% | differentiation response [16] -13.9%

CC12CN3CC(C)(CN(C1)C3c1ccc([N+](=O)[O-])o1)C2 (stereo unspecified)
64.6%: double positive events [6]
inactive: percent of DMSO control GFP [1] 102% | GFP response vs DMSO [2] 101% | percent response of DMSO control [3] 95.4% | GFP response vs DMSO [4] 96% | GFP response, % of DMSO [5] 91.5% | vesicle binding response [6] 1050% | inhibition [7] 12% | superoxide response (% of plate) [8] 111% | aptamer binding inhibition [9] 5% | response [10] -5.46% | inhibition [11] 1.92% | response [12] 2.45% | binding (% of control) [13] 93.8% | efflux inhibition (fraction of control) [14] -0.1 | inhibition [15] -9% | differentiation response [16] 7.09%

CN(C)c1ccc(Nc2c3c4c(cccc4n(C)c2=O)C(=O)c2ccccc2-3)cc1
inactive: percent of DMSO control GFP [1] 99.3% | GFP response vs DMSO [2] 108% | percent response of DMSO control [3] 111% | GFP response vs DMSO [4] 126% | GFP response, % of DMSO [5] 108% | vesicle binding response [6] 195% | inhibition [7] -0.27% | superoxide response (% of plate) [8] 71% | aptamer binding inhibition [9] 0% | response [10] -25.2% | inhibition [11] 16.7% | response [12] -0.9% | binding (% of control) [13] 93.8% | efflux inhibition (fraction of control) [14] -0.17 | inhibition [15] 3% | differentiation response [16] -9.91%
60.5%: double positive events [6]

O=C1OC(Nc2ccc3c(c2)OCO3)c2ccccc21 (stereo unspecified)
inactive: percent of DMSO control GFP [1] 99.4% | GFP response vs DMSO [2] 105% | percent response of DMSO control [3] 93.1% | GFP response vs DMSO [4] 114% | GFP response, % of DMSO [5] 97.3% | vesicle binding response [6] 185% | inhibition [7] -22.2% | superoxide response (% of plate) [8] 99.6% | aptamer binding inhibition [9] 3% | response [10] 10.6% | inhibition [11] -3.85% | response [12] 0.82% | binding (% of control) [13] 100% | efflux inhibition (fraction of control) [14] 0.02 | inhibition [15] -1% | differentiation response [16] 21.8%
63.1%: double positive events [6]

O=C1CN(O)C=C2N=c3ccccc3=C2N1c1ccc([N+](=O)[O-])cc1
inactive: percent of DMSO control GFP [1] 106% | GFP response vs DMSO [2] 108% | percent response of DMSO control [3] 107% | GFP response vs DMSO [4] 101% | GFP response, % of DMSO [5] 107% | vesicle binding response [6] 124% | inhibition [7] -17.2% | superoxide response (% of plate) [8] 106% | aptamer binding inhibition [9] 2% | response [10] -10.9% | inhibition [11] -5.08% | response [12] 1% | binding (% of control) [13] 100% | efflux inhibition (fraction of control) [14] -0.13 | inhibition [15] 19% | differentiation response [16] -3.11%
61.3%: double positive events [6]

O=C(O)c1cc2cc(Cl)cc(Cl)c2oc1=O
41.9%: double positive events [6]
active: vesicle binding response [6] 63.6%
inactive: percent of DMSO control GFP [1] 97.9% | GFP response vs DMSO [2] 129% | percent response of DMSO control [3] 104% | GFP response vs DMSO [4] 80.9% | GFP response, % of DMSO [5] 93.1% | inhibition [7] -12.9% | superoxide response (% of plate) [8] 113% | aptamer binding inhibition [9] 7% | response [10] -14.8% | inhibition [11] 8.6% | response [12] 10.3% | binding (% of control) [13] 98.7% | efflux inhibition (fraction of control) [14] 0.05 | inhibition [15] 8% | differentiation response [16] 27.8%

Cc1nonc1CN(C)C(=O)c1ccc(OC2CCN(C(=O)c3cccnc3)CC2)cc1
57.8%: double positive events [6]
inactive: percent of DMSO control GFP [1] 103% | GFP response vs DMSO [2] 105% | percent response of DMSO control [3] 109% | GFP response vs DMSO [4] 98% | GFP response, % of DMSO [5] 102% | vesicle binding response [6] 176% | inhibition [7] 12.3% | superoxide response (% of plate) [8] 94.8% | aptamer binding inhibition [9] 0% | response [10] -1.64% | inhibition [11] -7.99% | response [12] 2.88% | binding (% of control) [13] 103% | efflux inhibition (fraction of control) [14] 0.05 | inhibition [15] 12% | differentiation response [16] -8.96%

— PubChem BioAssay
